Measurements reported in ChEMBL document CHEMBL3433997, “St. Jude Leishmania screening dataset” (2016).

Biological target: Glucose transporter (Leishmania mexicana) (UniProt O61059)
Experiment: ST_JUDE_LEISH: Cytotoxicity at 2uM final concentration against transgenic Leishmania Mexicana promastigotes LmGT2 that are glucose transport deficient and complemented with the L. Mexicana glucose transporter 2. Activity is measured by DNA content using SYBR green in vitro
Format: functional

Point of comparison: `CC(C)(CNC(=O)[C@@H]1CCCN(CCOc2ccc(Cl)cc2)C1)c1nc(-c2ccc(Cl)c(O)c2)c(-c2ccncc2)[nH]1`, inhibition 0.11%. Against it:
- CC1(C)NC(N)=NC(=N)N1OCCCNC(=O)c1ccc(C(=O)NCCCON2C(=N)N=C(N)NC2(C)C)cc1 — higher, 1.51%
- COc1ccc2nccc(N3CCC(CCNCc4cc5c(cn4)OCCO5)CC3)c2c1 — higher, 4.48%
- COc1ccc2nccc([C@@H](O)CN3CCC(NC(=O)c4cc5c(Cl)cc(Cl)cc5[nH]4)CC3)c2c1 — lower, 0.08%
- O=C(CCc1nc2c(cnn2-c2ccccc2)c(=O)[nH]1)NC1CCSc2ccccc21 (centres undefined) — lower, -2.08%
- O=S(=O)(Nc1cccc(CCN2CCCCC2CCN2CCCC2)c1)c1ccc2ccccc2c1 (centres undefined) — lower, -3.3%
- CC(C)(C)N1CCC(N(Cc2ccc(-c3ccc(C(F)(F)F)cc3)cc2)C(=O)Cn2c(CCc3cccc(F)c3F)cc(=O)c3cccnc32)CC1 — lower, -1.6%
- CCCCN(CCCC)Cc1cc2ccccc2cc1O — lower, -0.3%
- CC(C)CCNC(=O)C1Cc2c([nH]c3ccc(Br)cc23)C2(CCN(Cc3ccccc3)CC2)N1 (centres undefined) — higher, 94.2%
- COc1cc(NC(=O)Nc2ccc([N+](=O)[O-])cc2OC)c(OC)cc1Cl — higher, 5%
- CCOc1cc(C)ccc1C1CCN(CCN2CCC(CNC(=O)c3ccc(-c4ccc(C(F)(F)F)cc4)cc3)CC2)CC1 — higher, 1.5%
- CC(=O)N(C)c1cccc(CNc2cc(C)nc(Nc3ccc(C)cc3)n2)c1 — higher, 0.91%
- CN(C)CC(=O)NCC(NCCCNc1cc(=O)c2ccccc2[nH]1)c1cc(Br)cc(Br)c1 (centres undefined) — higher, 5.64%
- O=C(Nc1ccc(Cl)cc1)Nc1cccc(-c2ccc(-c3nc4ccccc4[nH]3)cc2)c1 — higher, 1.94%
- CCCN1CCN(c2ccc(NS(=O)(=O)c3ccc(C(=O)Nc4ccc(Cl)cc4)cc3)cc2)CC1 — lower, -2.28%
- N=C(N)NN=Cc1c2ccccc2c(Cl)c2cc(Cl)ccc12 — higher, 29.3%
- COC(=O)c1cccc(CNCc2ccc(-c3cccc(-c4nc5cc(C(F)(F)F)ccc5[nH]4)c3)cc2)c1 — higher, 11.5%
- O=C1Nc2cccc3c2C1(CCCCN1CCC(c2c(-c4ccc(F)cc4)[nH]c4ccccc24)CC1)CCC3 (centres undefined) — higher, 6.27%
- Cc1cn(CC(=O)Nc2cccc(-c3cccc(-c4nc5cc(C(F)(F)F)ccc5[nH]4)c3)c2)c(=O)[nH]c1=O — higher, 4.55%
- Cc1c(CC(=O)N(C)C2CCN(CCCCCNC(=O)/C=C/c3ccc(Cl)c(Cl)c3)CC2)sc2ccc(Cl)cc12 — higher, 5.9%
- Oc1ccc(CCNc2nc(NCCOc3cccc4ccccc34)nc(N3CCNCC3)n2)cc1 — higher, 2.56%
- CCN(CC)Cc1cc(Nc2ccnc3cc(Cl)ccc23)ccc1O — higher, 4.65%
- NC(=O)C1CCN(Cc2cccc(-c3cccc(-c4nc5cc(F)ccc5[nH]4)c3)c2)CC1 — higher, 1.45%
- O=C(Nc1ccc(Cl)cc1)Nc1ccc(-c2ccc(-c3nc4ccccc4[nH]3)cc2)cc1 — higher, 0.96%
- CN1CCN(c2nc(NCCc3ccc(O)cc3)nc(NCc3ccccc3-c3ccc(C(F)(F)F)cc3)n2)CC1 — higher, 3.13%
- COc1ccc(NC(=O)/C=C/c2ccc(-c3ccc(-c4noc(C)n4)cc3)cc2)cc1OCCN(C)C — higher, 0.27%
- CC(=O)Nc1ccc(C2NC(=O)NC(c3ccccc3)=C2c2nc3ccccc3s2)cc1 (centres undefined) — higher, 2.69%
- Cc1cc(N(C)C2CCN(CC3CCCCC3)C2)nc(Nc2ccc(Cl)cc2)n1 (centres undefined) — higher, 4.28%
- O=C(Nc1cccc(CN2CCCN(Cc3cccc(O)c3)CC2)c1)c1ccc(-c2ccccc2)cc1 — lower, -0.17%
- COc1cc2nc(N3CCC(CNC(=O)/C=C/c4ccccc4F)CC3)nc(N)c2cc1OC — higher, 4.27%
- O=C(N[C@@H](CC1CCCCC1)C(=O)NCc1cccc(C(F)(F)F)c1)c1ccc(O)c(-c2ccc(Cl)c(Cl)c2)c1 — higher, 1.16%
- CCOc1ccc2[nH]c(C)cc(=NN=Cc3ccncc3)c2c1 — lower, -2.05%
- Cc1ccc(Cn2ncc(N3CCCNCC3)c(Cl)c2=O)cc1NC(=O)Nc1ccc(-c2ccccc2)cc1 — higher, 4.8%
- CCc1cccc(C)c1-n1nc(-c2cc(C(C)(C)C)oc2C)cc1N — higher, 0.33%
- CC(CN(C)C)C(=O)Nc1cccc(-c2cccc(-c3nc4ccccc4[nH]3)c2)c1 (centres undefined) — higher, 3.87%
- CCCCNC[C@@H](O)[C@H](Cc1ccccc1)NC(=O)c1cc2c3c(c1)c(CC)cn3CCS(=O)(=O)N2C — higher, 2.04%
- O=C(Nc1ccc2nc3n(c(=O)c2c1)CCCCC3)C(=O)N1CCN(c2ccc(F)cc2)CC1 — higher, 7.95%
- C[C@H](Nc1nc(C(Oc2ccccc2)c2ccccc2)nc2[nH]ncc12)c1ccccc1 (some centres undefined) — higher, 0.54%
- Cc1cc(CN2CCC(Nc3ncc(-c4ccsc4)c4nc(C(F)(F)F)ccc34)CC2)no1 — higher, 5.5%
